Reference: PubChem BioAssay (NCATS)
Records with an inconclusive call do not appear. A call without a number means that no potency is given here. Calls of active or inactive are those of the source. Unless noted, calls come from the whole dose curve.

Columns and labels:
[1] = molecular target: Estrogen receptor (Homo sapiens) (UniProt P03372); test: qHTS assay for small molecule antagonists of estrogen receptor alpha signaling (AID 588513; active = well fitted curve in the direction sought with a large enough effect in the signal ratio, with a control signal flat, not every such curve was filed as active; the % refers to the signal ratio)
Chain of Estrogen receptor (Homo sapiens) (P03372 whole entry, looked up): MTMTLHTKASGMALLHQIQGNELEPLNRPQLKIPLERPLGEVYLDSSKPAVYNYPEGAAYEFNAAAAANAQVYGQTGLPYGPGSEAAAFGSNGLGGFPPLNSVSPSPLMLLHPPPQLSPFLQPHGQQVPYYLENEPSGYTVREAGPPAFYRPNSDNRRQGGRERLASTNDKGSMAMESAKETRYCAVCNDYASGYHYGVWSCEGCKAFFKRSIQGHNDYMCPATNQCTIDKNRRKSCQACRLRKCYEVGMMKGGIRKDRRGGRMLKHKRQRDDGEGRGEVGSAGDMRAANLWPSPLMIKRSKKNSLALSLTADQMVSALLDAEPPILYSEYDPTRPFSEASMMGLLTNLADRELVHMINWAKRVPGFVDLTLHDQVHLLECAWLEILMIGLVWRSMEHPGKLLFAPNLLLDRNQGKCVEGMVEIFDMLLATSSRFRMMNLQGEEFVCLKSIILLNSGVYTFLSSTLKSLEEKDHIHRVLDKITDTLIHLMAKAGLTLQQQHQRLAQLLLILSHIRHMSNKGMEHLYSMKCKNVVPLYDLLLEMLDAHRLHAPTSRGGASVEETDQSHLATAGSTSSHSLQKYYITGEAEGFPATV
How it was run: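 Beta-lactamase reporter, antagonist mode, HEK 293 GripTite cells; 0.5nM E2 stimulus, 18 h, 37 C; CCF4 dye 2 h RT; fluorescence. IC50 and efficacy from Hill fits, normalized to E2 and DMSO.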

[2] = molecular target: Estrogen receptor (Homo sapiens) (UniProt P03372); test: qHTS assay for small molecule agonists of estrogen receptor alpha signaling (AID 588514); note: nearly all actives have a fitted effect of over 70% in size
How it was run: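 Efficacy is expressed against 20 nM 17-beta-estradiol (100%) and DMSO basal (0%); EC50 from Hill equation. Assay: beta-lactamase reporter in ER-alpha-UAS-bla HEK 293 cells, 18 h compound incubation, CCF4 detection.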

[3] = molecular target: Androgen receptor (Homo sapiens) (UniProt P10275); test: qHTS assay for small molecule agonists of androgen receptor signaling (AID 588515; active = well fitted curve in the direction sought with a large enough effect in the signal ratio, with a control signal flat; the % refers to the signal ratio); settings: AR-UAS-bla HEK293, beta-lactamase ratio, agonist 16 h; stronger effect = higher value
Chain of Androgen receptor (Homo sapiens) (P10275 whole entry, looked up): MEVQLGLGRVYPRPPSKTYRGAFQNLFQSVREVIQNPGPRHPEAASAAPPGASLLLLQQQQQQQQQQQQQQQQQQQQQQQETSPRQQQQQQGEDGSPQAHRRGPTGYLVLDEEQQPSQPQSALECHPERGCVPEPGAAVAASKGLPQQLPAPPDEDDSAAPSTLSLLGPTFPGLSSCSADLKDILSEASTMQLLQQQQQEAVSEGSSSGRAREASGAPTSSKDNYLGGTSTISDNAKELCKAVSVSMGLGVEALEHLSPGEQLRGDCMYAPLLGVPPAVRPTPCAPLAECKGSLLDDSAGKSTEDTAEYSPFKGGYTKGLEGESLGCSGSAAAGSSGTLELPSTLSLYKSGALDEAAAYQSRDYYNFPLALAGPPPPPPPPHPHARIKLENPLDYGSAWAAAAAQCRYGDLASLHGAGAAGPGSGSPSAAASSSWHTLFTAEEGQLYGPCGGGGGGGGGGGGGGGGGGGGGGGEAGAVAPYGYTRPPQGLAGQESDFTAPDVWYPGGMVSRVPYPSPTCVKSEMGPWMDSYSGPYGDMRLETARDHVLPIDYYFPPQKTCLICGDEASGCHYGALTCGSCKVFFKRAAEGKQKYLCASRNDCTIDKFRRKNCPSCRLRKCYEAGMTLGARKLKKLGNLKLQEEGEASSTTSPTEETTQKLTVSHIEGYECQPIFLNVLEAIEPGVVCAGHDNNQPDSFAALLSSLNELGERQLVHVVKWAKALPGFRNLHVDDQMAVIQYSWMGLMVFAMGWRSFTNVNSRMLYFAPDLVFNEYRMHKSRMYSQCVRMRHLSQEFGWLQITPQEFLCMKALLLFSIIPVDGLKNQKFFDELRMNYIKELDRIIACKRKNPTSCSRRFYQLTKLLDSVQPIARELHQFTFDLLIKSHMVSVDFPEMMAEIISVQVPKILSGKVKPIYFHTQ
How it was run: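 Stimulation of an AR-responsive β-lactamase reporter in GripTite HEK293 cells was measured after 16 h compound exposure at 37 °C, via CCF4 fluorescence after 2 h RT. EC50 from Hill fits, normalized to R1881 at 30 nM.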

[4] = molecular target: Androgen receptor (Homo sapiens) (UniProt P10275); test: qHTS assay for small molecule antagonists of androgen receptor signaling (AID 588516; active = well fitted curve in the direction sought with a large enough effect in the signal ratio, with a control signal flat, not every such curve was filed as active; the % refers to the signal ratio)
How it was run: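 HEK293 AR-UAS-bla cells, 10% dialyzed FBS medium; cpd titration + R1881 10 nM final, 16 h 37 C; CCF4 2 h RT; FRET ratio; IC50/efficacy via Hill fit.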

[5] = molecular target: Bile acid receptor (Homo sapiens) (UniProt Q96RI1); test: qHTS assay for small molecule antagonists of farnesoid X receptor signaling (AID 588526)
Chain of Bile acid receptor (Homo sapiens) (Q96RI1 whole entry, looked up): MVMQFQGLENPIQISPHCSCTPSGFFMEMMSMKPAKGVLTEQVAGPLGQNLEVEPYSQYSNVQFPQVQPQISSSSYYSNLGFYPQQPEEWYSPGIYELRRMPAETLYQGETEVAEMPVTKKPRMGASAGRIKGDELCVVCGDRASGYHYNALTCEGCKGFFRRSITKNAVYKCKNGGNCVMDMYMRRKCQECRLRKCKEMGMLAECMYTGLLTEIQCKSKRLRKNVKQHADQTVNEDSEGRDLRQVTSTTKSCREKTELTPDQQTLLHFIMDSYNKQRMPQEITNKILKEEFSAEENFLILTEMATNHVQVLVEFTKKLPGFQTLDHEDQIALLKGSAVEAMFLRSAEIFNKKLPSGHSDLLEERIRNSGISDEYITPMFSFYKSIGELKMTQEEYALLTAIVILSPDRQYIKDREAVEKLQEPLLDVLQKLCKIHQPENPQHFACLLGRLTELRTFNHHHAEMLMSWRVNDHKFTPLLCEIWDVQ
How it was run: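 Concentration-response titrations were fitted to the Hill equation for half-maximal inhibition and maximal response, with data normalised to 50 uM chenodeoxycholic acid and DMSO control wells. Cells: FXR-UAS-bla HEK293T, dialyzed FBS.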

[6] = molecular target: Bile acid receptor (Homo sapiens) (UniProt Q96RI1); test: qHTS assay for small molecule agonists of farnesoid X receptor signaling (AID 588527); settings: HEK293T FXR-UAS-bla, beta-lactamase ratio, 16 h; activation: stronger effect = higher value; note: series mostly up to about 77 µM
How it was run: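 Read-out: beta-lactamase reporter fluorescence with CCF4 substrate in GeneBLAzer FXR-UAS-bla HEK293T cells, after 16 h compound exposure at 37 C. Response scaled between DMSO basal (0%) and chenodeoxycholic acid at 100 uM (100%).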

[7] = molecular target: Glucocorticoid receptor (Homo sapiens) (UniProt P04150); test: qHTS assay for small molecule agonists of glucocorticoid receptor signaling (AID 588532; active = well fitted curve in the direction sought with a large enough effect in the signal ratio, with a control signal flat; the % refers to the signal ratio); settings: HeLa MMTV-bla, beta-lactamase ratio, agonist, 18 h; activation: stronger effect = higher value, percent of dexamethasone control, DMSO zero
Chain of Glucocorticoid receptor (Homo sapiens) (P04150 whole entry, looked up): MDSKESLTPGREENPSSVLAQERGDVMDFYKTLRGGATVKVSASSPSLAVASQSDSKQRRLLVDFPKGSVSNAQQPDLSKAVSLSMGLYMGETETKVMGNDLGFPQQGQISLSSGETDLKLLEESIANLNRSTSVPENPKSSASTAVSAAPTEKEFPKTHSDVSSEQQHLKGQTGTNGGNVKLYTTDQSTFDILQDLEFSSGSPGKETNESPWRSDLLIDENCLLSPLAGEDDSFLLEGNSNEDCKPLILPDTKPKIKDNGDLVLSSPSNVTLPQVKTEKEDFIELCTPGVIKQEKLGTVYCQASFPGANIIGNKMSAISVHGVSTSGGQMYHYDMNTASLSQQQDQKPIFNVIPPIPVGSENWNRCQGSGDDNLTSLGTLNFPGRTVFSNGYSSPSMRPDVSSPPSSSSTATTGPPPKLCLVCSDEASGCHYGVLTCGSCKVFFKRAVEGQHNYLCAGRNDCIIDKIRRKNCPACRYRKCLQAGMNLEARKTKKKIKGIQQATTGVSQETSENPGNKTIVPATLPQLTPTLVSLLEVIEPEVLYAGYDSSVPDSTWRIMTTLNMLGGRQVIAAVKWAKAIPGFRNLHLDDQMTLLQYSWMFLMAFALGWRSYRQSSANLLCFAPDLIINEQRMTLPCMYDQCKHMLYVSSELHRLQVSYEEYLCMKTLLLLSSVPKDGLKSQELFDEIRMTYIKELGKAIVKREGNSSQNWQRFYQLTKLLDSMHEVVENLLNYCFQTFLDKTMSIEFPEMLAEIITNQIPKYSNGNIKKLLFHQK
How it was run: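 Titration series, up to 92 uM, applied to GRE-bla HeLa cells for 18 h at 37 C. Detection by CCF4 FRET substrate after 2 h at RT.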

[8] = molecular target: Glucocorticoid receptor (Homo sapiens) (UniProt P04150); test: qHTS assay for small molecule antagonists of glucocorticoid receptor signaling (AID 588533; active = well fitted inhibition curve with a large enough effect in the signal ratio, with a control signal flat, not every such curve was filed as active; the % refers to the signal ratio;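 note: cells stimulated with 2 nM dexamethasone as agonist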)
How it was run: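 Antagonist-mode qHTS: compound titrations added to GRE-bla HeLa cells, then dexamethasone 2 nM final; 18 h, 37 C. CCF4 FRET fluorescence normalized to dexamethasone and DMSO; IC50 from Hill fit.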

[9] = molecular target: Peroxisome proliferator-activated receptor delta (Homo sapiens) (UniProt Q03181); test: qHTS assay for small molecule agonists of peroxisome proliferator-activated receptor delta signaling (AID 588534)
Chain of Peroxisome proliferator-activated receptor delta (Homo sapiens) (Q03181 whole entry, looked up): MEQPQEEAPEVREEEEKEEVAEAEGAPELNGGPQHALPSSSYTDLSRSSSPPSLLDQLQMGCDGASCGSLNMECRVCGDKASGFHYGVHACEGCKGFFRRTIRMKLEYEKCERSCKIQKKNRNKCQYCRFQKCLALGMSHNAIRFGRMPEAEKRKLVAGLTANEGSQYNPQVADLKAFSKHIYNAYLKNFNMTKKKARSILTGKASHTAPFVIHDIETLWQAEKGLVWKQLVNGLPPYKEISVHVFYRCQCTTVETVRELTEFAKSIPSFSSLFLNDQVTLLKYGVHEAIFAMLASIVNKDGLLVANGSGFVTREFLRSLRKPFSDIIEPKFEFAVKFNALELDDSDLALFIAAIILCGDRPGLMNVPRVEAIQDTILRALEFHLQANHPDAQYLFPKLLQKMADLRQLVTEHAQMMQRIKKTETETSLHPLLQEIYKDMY
How it was run: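 Agonist-mode qHTS; reporter cells, 5 hrs 37 C pre-incubation; compound titration, 18 hrs 37 C; CCF4 dye, 2 hrs RT; fluorescence read. EC50/efficacy via Hill fit.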

[10] = qHTS assay for small molecule antagonists of peroxisome proliferator-activated receptor delta signaling (AID 588535; active = well fitted inhibition curve with a large enough effect in the signal ratio, with a control signal flat, not every such curve was filed as active; the % refers to the signal ratio;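 for max response: cells co-treated with a PPAR-delta agonist as stimulator during compound exposure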); settings: HEK293T PPARd-UAS-bla, beta-lactamase FRET ratio, 18 h; 460 nm channel
How it was run: (§1)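 Inhibition of PPAR-delta response element-driven beta-lactamase expression is measured in HEK293T cells exposed to a compound titration series for 18 hrs at 37 C. Half-maximal inhibition comes from Hill equation fitting.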

[11] = molecular target: Peroxisome proliferator-activated receptor delta (Homo sapiens) (UniProt Q03181); test: as above
How it was run: as §1

[12] = molecular target: Peroxisome proliferator-activated receptor gamma (Homo sapiens) (UniProt P37231); test: qHTS assay for small molecule agonists of peroxisome proliferator-activated receptor gamma signaling (AID 588536; active = well fitted curve in the direction sought with a large enough effect in the signal ratio, with a control signal flat, not every such curve was filed as active; the % refers to the signal ratio)
Chain of Peroxisome proliferator-activated receptor gamma (Homo sapiens) (P37231 whole entry, looked up): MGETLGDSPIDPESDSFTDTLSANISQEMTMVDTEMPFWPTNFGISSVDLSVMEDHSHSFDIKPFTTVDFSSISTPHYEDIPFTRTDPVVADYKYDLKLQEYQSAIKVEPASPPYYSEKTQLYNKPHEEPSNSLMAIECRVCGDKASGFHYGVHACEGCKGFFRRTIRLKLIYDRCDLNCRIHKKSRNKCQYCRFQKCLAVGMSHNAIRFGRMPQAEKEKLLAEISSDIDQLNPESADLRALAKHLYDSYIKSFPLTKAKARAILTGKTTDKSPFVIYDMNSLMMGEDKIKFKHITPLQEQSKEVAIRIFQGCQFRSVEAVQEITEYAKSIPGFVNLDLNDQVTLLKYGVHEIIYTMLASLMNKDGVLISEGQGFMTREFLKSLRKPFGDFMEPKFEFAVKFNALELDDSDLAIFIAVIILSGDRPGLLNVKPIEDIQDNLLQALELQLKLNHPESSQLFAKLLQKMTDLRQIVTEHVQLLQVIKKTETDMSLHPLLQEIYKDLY
How it was run: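 Beta-lactamase reporter read-out: CCF4 fluorescence (ex 405, em 460/530 nm) after 2 h at RT. HEK293 GeneBLAzer cells were treated for 16 h at 37 C. Hill fits gave EC50 and efficacy versus 2 uM rosiglitazone (100%) and DMSO (0%).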

[13] = molecular target: Peroxisome proliferator-activated receptor gamma (Homo sapiens) (UniProt P37231); test: qHTS assay for small molecule antagonists of peroxisome proliferator-activated receptor gamma signaling (AID 588537; active = well fitted inhibition curve with a large enough effect in the signal ratio, with a control signal flat, not every such curve was filed as active; the % refers to the signal ratio;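 note: reporter cells co-stimulated with 50 nM rosiglitazone agonist during compound treatment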)
How it was run: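 Compounds are tested as concentration series for inhibition of rosiglitazone-driven (50 nM) reporter expression in GeneBLAzer PPAR-gamma-UAS-bla HEK293 cells. After 16 h at 37 C, CCF4 substrate is added for 2 h at room temperature and blue/green fluorescence is measured.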

[14] = molecular target: Vitamin D3 receptor (Homo sapiens) (UniProt P11473); test: qHTS assay for small molecule antagonists of vitamin D receptor signaling (AID 588541);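 note: receptor activated by calcitriol during compound treatment; series mostly up to about 77 µM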
Chain of Vitamin D3 receptor (Homo sapiens) (P11473 whole entry, looked up): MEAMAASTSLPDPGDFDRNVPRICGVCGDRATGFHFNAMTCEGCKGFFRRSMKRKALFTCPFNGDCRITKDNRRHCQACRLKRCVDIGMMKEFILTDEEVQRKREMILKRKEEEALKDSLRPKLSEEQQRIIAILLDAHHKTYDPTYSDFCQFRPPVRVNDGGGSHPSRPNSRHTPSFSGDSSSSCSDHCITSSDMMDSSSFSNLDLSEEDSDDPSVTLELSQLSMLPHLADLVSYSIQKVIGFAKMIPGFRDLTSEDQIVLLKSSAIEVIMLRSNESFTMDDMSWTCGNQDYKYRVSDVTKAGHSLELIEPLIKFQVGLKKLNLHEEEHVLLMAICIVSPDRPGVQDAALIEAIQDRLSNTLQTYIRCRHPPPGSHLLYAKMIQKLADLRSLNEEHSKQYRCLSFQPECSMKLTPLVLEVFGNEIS
How it was run: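 VDR-UAS-bla HEK293T cells (2000/well, 2% charcoal-stripped FBS) were treated with titrated compounds plus 1-alpha,25-dihydroxyvitamin D3 (50 nM or 3 nM final) for 16 h at 37 C. CCF4 beta-lactamase fluorescence was read; Hill fits gave IC50.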

[15] = molecular target: Vitamin D3 receptor (Homo sapiens) (UniProt P11473); test: qHTS assay for small molecule agonists of vitamin D receptor signaling (AID 588543)
How it was run: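 β-lactamase reporter, VDR-UAS-bla HEK293T, agonist mode. Cells plated 5 h at 37 °C, compound titration 16 h at 37 °C, CCF4 dye 2 h RT, ratio 460/530 nm. Hill fit → EC50, efficacy vs 50 nM 1α,25-(OH)2D3.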

[16] = qHTS assay for small molecule agonists of retinoid X receptor alpha signaling (AID 588544); settings: HEK293T RXRa-UAS-bla, beta-lactamase reporter, 18 h; 530 nm emission
[17] = molecular target: Retinoic acid receptor RXR-alpha (Homo sapiens) (UniProt P19793); test: as above
[18] = molecular target: Thyroid hormone receptor beta (Homo sapiens) (UniProt P10828); test: qHTS assay for small molecule agonists of thyroid hormone receptor beta signaling (AID 588545)
Chain of Thyroid hormone receptor beta (Homo sapiens) (P10828 whole entry, looked up): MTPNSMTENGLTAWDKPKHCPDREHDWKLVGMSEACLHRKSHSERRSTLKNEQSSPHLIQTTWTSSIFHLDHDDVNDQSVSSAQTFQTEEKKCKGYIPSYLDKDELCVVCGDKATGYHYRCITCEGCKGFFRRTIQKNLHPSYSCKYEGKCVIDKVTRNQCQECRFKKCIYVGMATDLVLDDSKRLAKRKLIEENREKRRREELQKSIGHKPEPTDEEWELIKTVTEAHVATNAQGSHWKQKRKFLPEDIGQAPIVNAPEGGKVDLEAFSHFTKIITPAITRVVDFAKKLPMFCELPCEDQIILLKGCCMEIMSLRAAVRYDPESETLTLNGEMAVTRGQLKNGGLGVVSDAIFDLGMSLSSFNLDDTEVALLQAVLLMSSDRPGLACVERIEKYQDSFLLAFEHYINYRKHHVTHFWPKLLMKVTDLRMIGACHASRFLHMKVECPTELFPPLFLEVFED
How it was run: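 In this cell-based screen, titrated compounds act on HEK 293 cells held in medium with 2% charcoal/dextran FBS, NEAA and pyruvate for 18 hrs at 37 C. Responses are expressed relative to T3 (10 nM) as 100% and basal DMSO as 0%.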

[19] = qHTS assay for small molecule antagonists of retinoid X receptor alpha signaling (AID 588546; active = well fitted inhibition curve with a large enough effect in the signal ratio, with a control signal flat, not every such curve was filed as active; the % refers to the signal ratio;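 note: cells stimulated with 9-cis-retinoic acid as agonist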); settings: HEK293T RXRa-UAS-bla, beta-lactamase ratio, antagonist mode; measured here: W530 green channel, cytotoxicity proxy
How it was run: (§2)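 Beta-lactamase reporter inhibition, read as CCF4 fluorescence ratio (ex 405, em 460/530 nm) after 2 h at RT. HEK293T UAS-bla cells, 2500/well, were stimulated with 9-cis-RA at 500 or 100 nM final alongside test compound for 18 h at 37 C.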

[20] = molecular target: Retinoic acid receptor RXR-alpha (Homo sapiens) (UniProt P19793); test: as above; settings: HEK293T RXRa-UAS-bla, beta-lactamase ratio, antagonist mode
How it was run: as §2

[21] = molecular target: Thyroid hormone receptor beta (Homo sapiens) (UniProt P10828); test: qHTS assay for small molecule antagonists of thyroid hormone receptor beta signaling (AID 588547; active = well fitted inhibition curve with a large enough effect in the signal ratio, with a control signal flat, not every such curve was filed as active; the % refers to the signal ratio;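 note: cells stimulated with 0.4 nM T3 agonist during compound exposure; series mostly up to about 77 µM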); settings: TR-UAS-bla HEK293, beta-lactamase ratio, antagonist mode, 18 h
How it was run: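 TR-UAS-bla GripTite HEK293 cells in 2% charcoal/dextran FBS medium were preincubated 4 h at 37 C, given compound (0.59 nM to 92 uM) plus 0.4 nM T3 (final) for 18 h, then CCF4 for 2 h at RT; Hill fit gave IC50.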

[22] = qHTS assay for small molecule activators of the p53 signaling pathway (AID 651743; active = well fitted activation curve with a large enough effect in the signal ratio, not every such curve was filed as active; the % refers to the signal ratio; note: series mostly up to about 92 µM); settings: HCT-116 p53RE-bla, beta-lactamase FRET ratio, 16 h; activation: stronger effect = higher value
How it was run: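 Agonist-mode quantitative HTS in HCT-116 cells carrying a p53-response-element beta-lactamase reporter; 16 h compound treatment at 37 C, then FRET substrate loading for 2 h at room temperature and fluorescence read.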

[23] = qHTS assay for small molecule activators of the nuclear factor-kappa B (NF-kB) signaling pathway (AID 651749; active = well fitted activation curve with a large enough effect in the signal ratio; the % refers to the signal ratio; note: series mostly up to about 77 µM); settings: NF-kB-bla ME-180 cells, beta-lactamase FRET ratio, 16 h; activation: stronger effect = higher value
How it was run: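 Human ME-180 cervical cells with an NF-kB-bla construct; compounds added via 23 nL pin transfer, DMSO as vehicle; incubation 16 hr. Reporter activity measured by FRET disruption.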

[24] = qHTS assay for environmental chemicals that activate the Aryl hydrocarbon Receptor (AhR) signaling pathway (AID 651777; active = well fitted curve in the direction sought with a large enough effect; an effect the other way counts as inactive or inconclusive; note: nearly all actives have a fitted effect of over 15% in size); settings: 1A2-DRE human hepatoma cells, luciferase, 24 h; activation: stronger effect = higher value
How it was run: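 Stable CYP1A2 promoter/DRE-luciferase human hepatoma line treated 24 hr; One-Glo luminescence, 30 min RT.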

[25] = molecular target: Peroxisome proliferator-activated receptor alpha (Homo sapiens) (UniProt Q07869); test: qHTS assay for small molecule agonists of the peroxisome proliferator-activated receptor alpha (PPARalpha) signaling pathway (AID 651778; active = well fitted curve in the direction sought with a large enough effect; an effect the other way counts as inactive or inconclusive); settings: PathHunter PPARalpha complementation, chemiluminescence, 6 h; max response: stronger effect = higher value
How it was run: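 Cells plated at 2,000/well and held overnight at 37 C, 5% CO2, then compound added by pin tool for 6 hr; after PathHunter detection reagent and 60 min at room temperature, chemiluminescence from enzyme complementation was read.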

[26] = qHTS assay for small molecule agonists of the antioxidant response element (ARE) signaling pathway measured by Nrf2-dependant transcriptional activity - cell viability counter screen (AID 720653; active = well fitted curve in the direction sought with a large enough effect in the repeat runs; an effect the other way counts as inactive or inconclusive); settings: ARE-bla HepG2 viability, CellTiter-Glo ATP luminescence, 16 h; max response: stronger effect = lower value
How it was run: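 ARE-bla HepG2 cells (2,000/well) rested 5 hrs at 37C/5% CO2, then exposed to compounds in DMSO for 16 hrs. Viability was read in the same wells as intracellular ATP by luminescence, 30 min at room temperature after reagent addition.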

[27] = qHTS assay for cell viability of HEK293 cells (AID 743288; active = well fitted curve in the direction sought with a large enough effect; an effect the other way counts as inactive or inconclusive; note: nearly all actives have a fitted effect of over 50% in size); settings: ATP luminescence (CellTiter-Glo), 18 h; max response: stronger effect = lower value
How it was run: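 ATP luminescence (CellTiter-Glo) reports metabolically competent cell number after parental HEK293 cells, 2,000/well, were treated with DMSO-dissolved compounds for 18 h at 37 C; reagent incubation 30 min, room temperature.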

[28] = qHTS assay for cell viability of the p53RE-bla HCT-116 cell line (AID 743292; active = well fitted curve in the direction sought with a large enough effect; an effect the other way counts as inactive or inconclusive; note: nearly all actives have a fitted effect of over 55% in size)
How it was run: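 Readout: CellTiter-Glo luminescence after 30 min RT. Treatment: compounds in DMSO, 16 h, 37 C. Cells: CellSensor p53RE-bla HCT-116, 4,000/well, preincubated 5 h.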

[29] = molecular target: Nuclear receptor subfamily 1 group I member 2 (Rattus norvegicus) (UniProt Q9R1A7); test: qHTS assay for small molecule activators of the rat pregnane X receptor (rPXR) signaling pathway (AID 651751; call rule not given here); settings: rPXR reporter cells, luciferase (One-Glo), 24 h
[30] = qHTS assay for small molecule activators of the human pregnane X receptor (PXR) signaling pathway (AID 720659; call rule not given here)

## C/C(=N\C(N)=O)N(C)Cc1ccc(Cl)nc1
[1]
  Potency: inactive
[2]
  Potency: inactive
[3]
  activation: -2.44% (inactive)
[4]
  Potency: inactive
[5]
  Potency: inactive
[6]
  activation: 2.77% (inactive)
[7]
  activation: -1.3% (inactive)
[8]
  Potency: inactive
[9]
  outcome: inactive
[10]
  max response: 39.3%
[11]
  Potency: inactive
[12]
  Potency: inactive
[13]
  Potency: inactive
[14]
  Potency: inactive
[15]
  outcome: inactive
[16]
  max response: -8.24%
[17]
  Potency: inactive
[18]
  Potency: inactive
[19]
  max response: -9.48%
[20]
  max response: -3.51% (inactive)
[21]
  activity change % (negative = inhibition): -10.7% (inactive)
[22]
  activation: -4.92% (inactive)
[23]
  activation: -1.01% (inactive)
[24]
  activation: -0.747% (inactive)
[25]
  max response: -1.45% (inactive)
[26]
  max response: -7.18% (inactive)
[27]
  max response: 0.858% (inactive)
[28]
  Potency: inactive
[29]
  max response: 2.68% (inactive)
[30]
  outcome: inactive
